In all, about 13,000 compounds went through this assay and about 3,200 (25%) showed an effect of 50% or more. Some of the results follow.
Each compound was assayed on P. falciparum stage V gametocytes. Conditions: 48 h, 5 µM; inhibitor.
Parameters: BacTiter-Glo ATP luminescence viability of purified stage V gametocytes in 384-well plates, per cent inhibition versus DMSO
For `CCOC(=O)c1ccc(NC(=O)Nc2cccc(-c3ccc(-c4nc5cccc(C)c5[nH]4)s3)c2)cc1` [TCMDC-133258], the “% Inhibition” value was -27.38%. With `CC(=O)Nc1cccc(C(=O)Nc2ccc(-c3cccc(-c4nc5c(C)cccc5[nH]4)c3)cc2)c1` [TCMDC-132141] the “% Inhibition” value was -0.1401%. `N#CC(c1ccc(F)cc1)c1ccc2c(C(F)(F)F)cc(C(F)(F)F)nc2n1` (stereo not drawn) [TCMDC-123761] was tested, and the “% Inhibition” value was -46.13%. For `O=C(N[C@@H](Cc1ccccc1)C(=O)NC1CCCc2ccccc21)c1ccc(O)c(-c2ccc(Cl)c(Cl)c2)c1` (some centres unmarked) [TCMDC-140868], the “% Inhibition” value was 35.62%. `COc1cccc(CNC(=O)[C@@H]2CN(C(=O)c3ccccc3)CCN2)c1` [TCMDC-141267] was tested, and the “% Inhibition” value was -8.525%. With `Cc1ccc(S(=O)(=O)c2nc(S(=O)(=O)c3ccccc3)sc2NCC2CCCO2)cc1` (centres unmarked) [TCMDC-124749] the “% Inhibition” value was 4.322%. `COc1ccc2nccc([C@@H](O)CN3CCC(NCCOc4cccc(C(F)(F)F)c4)CC3)c2c1` [TCMDC-140507] was tested, and the “% Inhibition” value was 58.71%. With `Nc1cccc(CNCc2ccc(-c3cccc(-c4nc5ccccc5[nH]4)c3)cc2)c1.O=C(O)C(F)(F)F` [TCMDC-132924] the “% Inhibition” value was -75.75%. `COc1ccc(CN(C)CCOc2ccc(NC(=O)c3cccc4c(=O)cc(-c5ccccc5)[nH]c34)cc2)cc1OC` [TCMDC-131849] was tested, and the “% Inhibition” value was 25.38%. For `O=[N+]([O-])c1cccc(CNCC2CCN(Cc3ccc(-c4ccccc4)cc3)CC2)c1` [TCMDC-141208], the “% Inhibition” value was 17.3%. With `CCOc1ccccc1CNc1nccc(NCc2ccc(Cl)cc2Cl)n1` [TCMDC-135115] the “% Inhibition” value was 39.1%. For `CC(Cc1ccc(CNC(=O)c2ccc(CC(C)NCCc3cccc(Cl)c3)cc2)cc1)NCCc1cccc(Cl)c1` (stereo not drawn) [TCMDC-139659], the “% Inhibition” value was 108.3%. For `Cc1ccc(C(=O)Nc2ccc(C)c(OC3CCN(CCC(C)C)C3)c2)cc1` (centres unmarked) [TCMDC-133981], the “% Inhibition” value was -13.13%. `Clc1ccc2nnc(-c3c(Cl)cccc3Cl)n2n1` [TCMDC-124489] was tested, and the “% Inhibition” value was 23.9%. For `O=C(Nc1cc(Cl)cc(Cl)c1)Nc1ccnc2ccccc12` [TCMDC-139375], the “% Inhibition” value was 74.86%. `COc1cc(-c2ccccc2)ccc1C(=O)Nc1ccc2c(c1)N(C)CCC2` [TCMDC-141219] was tested, and the “% Inhibition” value was -85.17%. In the case of `CC(C)(CNCc1ccc(C(F)(F)F)cc1)c1nc(-c2ccc(Cl)c(O)c2)c(-c2ccncc2)[nH]1` [TCMDC-140689], the “% Inhibition” value is reported as 22.22%. `O=C(/C=C/c1ccccc1O)NCCCCCN1CCC(c2c[nH]c3ccccc23)CC1` [TCMDC-139697] was tested, and the “% Inhibition” value was 92.48%. In the case of `CC[C@H]1CN2CC[C@@H]1C[C@H]2[C@H](O)c1cc[n+]([O-])c2ccc(OC)cc12` [TCMDC-142004], the “% Inhibition” value is reported as 8.307%. `Cc1[nH]c2cc(Cl)ccc2c1C1=CCN(CCCCC2(C)C(=O)Nc3ccccc32)CC1` (stereo not drawn) [TCMDC-140945] was tested, and the “% Inhibition” value was -53%. For `COc1cc(Cl)c(C)cc1-n1cc(C(=O)c2cc(Br)ccc2O)cc(C#N)c1=O` [TCMDC-123630], the “% Inhibition” value was -51.04%. For `CCCC(C)NC[C@@H](O)[C@H](Cc1ccccc1)NC(=O)c1cc(C2CCCC2)cc(N2CCCCS2(=O)=O)c1` (some centres unmarked) [TCMDC-135216], the “% Inhibition” value was 60.63%. `NC(=O)c1cc(-c2ccccc2)cc2c(C3CCC(NCc4ccccc4)C3)c[nH]c12` (stereo not drawn) [TCMDC-136335] was tested, and the “% Inhibition” value was 119.1%. For `Nc1cccc(CNCc2ccc(-c3ccc(-c4nc5cc(C(F)(F)F)ccc5[nH]4)s3)cc2)c1.O=C(O)C(F)(F)F` [TCMDC-132939], the “% Inhibition” value was -86.12%. For `Cc1ccc(C(c2nnnn2C2CCCC2)N(Cc2ccco2)Cc2ccccc2Cl)cc1` (centres unmarked) [TCMDC-123569], the “% Inhibition” value was 15.39%. In the case of `COc1cccc(C(=O)NC(c2ccccc2OC)c2cc(Cl)c3cccnc3c2O)c1` (centres unmarked) [TCMDC-125612], the “% Inhibition” value is reported as 79.98%. In the case of `CCN(CCCN1CCCCC1)c1cc(C)nc(Nc2ccc(Oc3ccccc3)cc2)n1` [TCMDC-132426], the “% Inhibition” value is reported as 49.81%. With `CCCCCCNCCOc1ccc(-c2nc(-c3ccccc3)c(-c3ccccc3)[nH]2)cc1` [TCMDC-137684] the “% Inhibition” value was 76.06%. In the case of `N=C1NC(=N)N(OCCCCCCON2C(=N)NC(=N)NC2C=Cc2ccccc2)C(C=Cc2ccccc2)N1` (centres unmarked) [TCMDC-131602], the “% Inhibition” value is reported as -13.97%. In the case of `Cc1ccc2c(-c3ccc([N+](=O)[O-])o3)cc(C)nc2c1` [TCMDC-131568], the “% Inhibition” value is reported as 5.138%. For `O=C(NCC1CCN(CCN2CCc3ccc4c(c3C2)OCO4)CC1)c1ccc(-c2ccc(C(F)(F)F)cc2)cc1` [TCMDC-138834], the “% Inhibition” value was -19.42%. `O=C(Nc1ccc2c(c1)CCN2C1CCN(Cc2ccc(F)cc2Cl)C1)c1ccco1` (centres unmarked) [TCMDC-135068] was tested, and the “% Inhibition” value was -23.63%. For `Cc1cc(C(=O)CN2C(=O)NC3(CCCc4ccccc43)C2=O)c(C)n1Cc1ccco1` (stereo not drawn) [TCMDC-124502], the “% Inhibition” value was 2.781%. `Cc1cccc2nc(-c3ccc(-c4ccc(NC(=O)c5cncn5C)cc4)s3)[nH]c12` [TCMDC-137067] was tested, and the “% Inhibition” value was 9.475%. With `Nc1nc(N)c2c(ccc3c2ccn3Cc2cccc(F)c2)n1` [TCMDC-137810] the “% Inhibition” value was 101.3%. With `CC(C)CCNC(=O)C1Cc2c([nH]c3cc(Br)ccc23)C2(CCN(Cc3ccccc3)CC2)N1` (centres unmarked) [TCMDC-141258] the “% Inhibition” value was 102.3%. In the case of `CC(C)C[C@@H](C(=O)N[C@@H](CCCCNC(=O)OCc1ccccc1)C(=O)Nc1nccs1)[C@H](C)N(O)C=O` [TCMDC-137184], the “% Inhibition” value is reported as -15.37%. `O=C(Nc1cccnc1)c1cc(C(=O)Nc2cccnc2)cc([N+](=O)[O-])c1` [TCMDC-125067] was tested, and the “% Inhibition” value was -34.07%. `Cc1[nH]c(C)c(-c2ccc(OCc3ccc(OC(F)(F)F)cc3)nc2)c(=O)c1Cl` [TCMDC-135271] was tested, and the “% Inhibition” value was 11.85%. With `CCCCCCN1CCC(NCc2cccc(-n3ccnc3)c2)CC1` [TCMDC-141664] the “% Inhibition” value was 11.65%. With `OC1CCN(c2cc(-c3ccccn3)nc(-c3ccccn3)n2)CC1` [TCMDC-123786] the “% Inhibition” value was 41.56%. In the case of `CCOc1cc(C(=O)NC2CCN(Cc3ccccc3)CC2)ccc1-c1nc2cc(Cl)c(Cl)cc2[nH]1` [TCMDC-140080], the “% Inhibition” value is reported as -6.754%. For `COc1ccc(NC(=O)CSc2nc(-c3ccccc3Cl)ns2)cc1` [TCMDC-123543], the “% Inhibition” value was 61.96%. For `CC(=O)Nc1ncc(C(=O)Nc2cccc(-c3cccc(-c4nc5ccccc5[nH]4)c3)c2)s1` [TCMDC-136911], the “% Inhibition” value was 11.96%. For `c1ccc(Cn2nnnc2-c2cccc(Nc3ccnc4cc(-c5nccs5)ccc34)c2)cc1` [TCMDC-138337], the “% Inhibition” value was 1.923%. For `CC(=O)c1sc2ccccc2c1O` [TCMDC-125829], the “% Inhibition” value was 14.25%. `Cc1cccc2nc(-c3ccc(-c4ccc(C(=O)NCCN5CCCC5)cc4)cc3)[nH]c12` [TCMDC-132320] was tested, and the “% Inhibition” value was 6.886%. `O=C(Nc1cccc(-c2nn3ncccc3c2-c2ccnc(Nc3cccc(C(F)(F)F)c3)n2)c1)c1c(F)cccc1F` [TCMDC-135549] was tested, and the “% Inhibition” value was -33.07%. For `CSc1ccc2ccccc2c1CCNCCCCNCCc1c(SC)ccc2ccccc12` [TCMDC-137763], the “% Inhibition” value was 109.4%. For `O=S(=O)(NCCN1CCCC1)c1cccc(-c2cccc(CNCc3ccsc3)c2)c1` [TCMDC-132277], the “% Inhibition” value was 89.41%. In the case of `CS(=O)(=O)c1ccc(CNCc2ccc(-c3cccc(-c4nc5cc(F)ccc5[nH]4)c3)cc2)cc1.O=C(O)C(F)(F)F` [TCMDC-132904], the “% Inhibition” value is reported as 15.16%. `CCNc1cc(C(=O)N[C@@H](Cc2ccccc2Cl)[C@H](O)CNC2CCCCC2)cc(N2CCCCS2(=O)=O)c1` [TCMDC-135223] was tested, and the “% Inhibition” value was 16.84%. With `Cc1ccc2[nH]c3c(NCCCN(C)C)ncnc3c2c1` [TCMDC-124580] the “% Inhibition” value was 4.888%. In the case of `Nc1nc2c(cnn2CCCCCCCP(=O)(O)O)c(=O)[nH]1` [TCMDC-137339], the “% Inhibition” value is reported as 21.15%. In the case of `COc1ccc(CCNC(=O)c2ccc(-n3cc(NC(=O)c4cccnc4)cn3)cc2)cc1OC` [TCMDC-124665], the “% Inhibition” value is reported as 38.46%. `Cc1cc(N[C@@H](CC(C)C)C(=O)NCc2cccs2)nc(NCCc2ccccc2)n1` [TCMDC-134779] was tested, and the “% Inhibition” value was 68.3%. In the case of `CCc1sc(N2CCC(C)CC2)nc1C(=O)Nc1ccc(F)cc1C(F)(F)F` [TCMDC-134663], the “% Inhibition” value is reported as -1.278%. In the case of `C[C@H](NC(=O)c1c(CN2CCC(N3CCCCC3)CC2)c(-c2ccccc2)nc2cc(O)ccc12)C1CCCCC1` [TCMDC-140408], the “% Inhibition” value is reported as 25.99%. `COc1ccc2nccc([C@@H](O)CN3CCC(NCCc4c[nH]c5ccccc45)CC3)c2c1` [TCMDC-140938] was tested, and the “% Inhibition” value was 7.162%. With `O=C(Nc1ccc(OC2CCN(Cc3ccc(F)cc3)CC2)cc1)c1cccs1` [TCMDC-133741] the “% Inhibition” value was 27.9%. `C[C@@H](Oc1cc(-n2cnc3ccc(NC(=O)CCN4CCCCC4)cc32)sc1C(N)=O)c1ccccc1Cl` [TCMDC-135971] was tested, and the “% Inhibition” value was 64.1%. With `COc1ccc(Nc2nccc(-c3cccc(NC(=O)c4cc5cc(F)ccc5[nH]4)c3)n2)cc1` [TCMDC-133307] the “% Inhibition” value was 7.51%. With `O=C(/C=C/c1ccc(Cl)c(Cl)c1)NCCC(CN1CCC(c2c[nH]c3ccccc23)CC1)c1ccccc1` (centres unmarked) [TCMDC-139621] the “% Inhibition” value was 20.48%. With `C=CCOC(=O)N1CCC(CNCc2cccc(-c3ccc(-c4nc5cc(C(F)(F)F)ccc5[nH]4)cc3)c2)C1.O=C(O)C(F)(F)F` (centres unmarked) [TCMDC-133042] the “% Inhibition” value was -7.537%. In the case of `CC(C)CNCc1cccc(-c2cccc(CN(CCN(C)C)C(=O)NCCc3ccccc3)c2)c1` [TCMDC-140620], the “% Inhibition” value is reported as 102.4%. `COC(=O)/C=C/c1ccc(CC(C)NCC(O)c2cccc(Cl)c2)cc1` (centres unmarked) [TCMDC-131433] was tested, and the “% Inhibition” value was -3.295%. `O=C(CN1CCCC1)Nc1cccc(C(=O)Nc2cccc(C(F)(F)F)c2)c1` [TCMDC-124512] was tested, and the “% Inhibition” value was 78.8%. For `CCCCCCCn1c(=O)c(C(=O)Nc2c(C)cccc2C)c(O)c2ccccc21` [TCMDC-124465], the “% Inhibition” value was 13.41%.

— article PMC4552634, “A New Set of Chemical Starting Points with Plasmodium falciparum Transmission-Blocking Potential for Antimalarial Drug Discovery” (PLoS ONE, 2015)
